211 variants from the emibetuzumab library of Makowski et al. (2022) can be followed below.

The other results are listed elsewhere or left out. How many sequences the whole screen found active is unknown.

B1: VH:VL chains; a variant is named by its letters at X, in order (parent)
chain 1: QVQLVQSGAEVKKPGASVKVSCKASGYTFTDYXMHWVRQAPGQGLEWMGXVNPNXXXTTYNQKFEGRVTMTTDTSTSTAYMELRSLRSDDTAVYYCARXNXLDXWGQGTTVTVSS
chain 2: DIQMTQSPSSLSASVGDRVTITCSVSSSVSSIYLHWYQQKPGKAPKLLIYSTSNLASGVPSRFSGSGSGTDFTLTISSLQPEDFATYYCQVYSGYPLTFGGGTKVEIK

This assay covers variants of B1. The assay is described as follows: yeast display scFab, FACS + sequencing. To be noted: with MET. The procedure, abridged:
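Heavy-chain CDR mutant scFab yeast surface library, enriched by two magnetic rounds on HGFR-Fc-coated Protein A beads and then by FACS. Cells were labelled with 1 nM HGFR-Fc in PBSB with 1% milk and anti-Myc for 3 h at room temperature, and the top 50% antigen-positive cells were gated. Round-3 sorted and input populations were deep sequenced in two replicates. Antigen binding call: positive if a sequence occurred in both antigen-positive samples, negative if it occurred only in input.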
As to DGGRGDGA, the antigen binding call was “no binding”.
With AKTGNDVA the entry was “no binding”; with DRAGDALD, “binds”; with DRAGDSLD, “no binding”.
With YRAGDALD the entry was “binds”.
With DTTGSALD the entry was “no binding”.
Regarding YRAEGALD, the antigen binding call was “binds”.
With DRREDALD the entry was “binds”; with DAGAADVV, “no binding”.
In the case of DRGGDDVD, the antigen binding call is on record as “no binding”.
As to AARADSAD, the antigen binding call is “no binding”.
With ARRTDVAD the entry was “binds”; with AREGDAGD, “no binding”; with YTGGNDAD, “no binding”.
Turning to YRRRGVAD, the antigen binding call is on record as “binds”.
With VRRRGAAD the entry was “binds”; with VGGGGAAD, “no binding”; with YRAGGDAD, “binds”.
YATAADAD: the antigen binding call is recorded as “no binding”.
With FERRAFGY the entry was “no binding”.
With YRRKGDAD the entry was “no binding”; with YRRRGDAD, “binds”.
With YRRRGAAD the entry was “binds”.
Regarding YRRGGAAD, the antigen binding call is “binds”.
With AAARNFLF chain 1 V68I the entry was “no binding”; with SEARSSAS, “no binding”; with DEGGTDSF, “no binding”.
With VKGASDVV the entry was “no binding”; with DTGGGAGA, “no binding”.
With VRGTGYAS the entry was “no binding”; with YKGRGYAA, “binds”; with YKGRGYVA, “no binding”.
In the case of YRGRGYAA, the antigen binding call was “binds”.
For the variant YRGKGYAA, the antigen binding call was “binds”.
With VRGRGYAA, the antigen binding call is reported as “binds”.
With VRGRGFAA the entry was “no binding”.
With VTTRAASV the entry was “no binding”; with SREEGFSV, “no binding”.
With YGGGGAVA the entry was “no binding”.
For the variant VRAGGDLA, the antigen binding call is given as “no binding”.
Regarding VTGRGDLA, the antigen binding call was “no binding”.
As to YGGRGAVA, the antigen binding call was “binds”.
Take YRGRGVAA: the antigen binding call is listed as “binds”.
With YEGRGDVA, the antigen binding call is “no binding”.
On to YRAGGYAA, for which the antigen binding call was “binds”.
Regarding VRGRGDLA, the antigen binding call was “binds”.
For the variant SETKGDVY, the antigen binding call was “no binding”.
On to DREEGFSV, for which the antigen binding call is “no binding”.
With AAGGDYVF the entry was “no binding”.
With VTEGDAGD the entry was “no binding”; with VERRGSWS, “no binding”.
With YAKADYSS the entry was “no binding”; with YERRGSWS, “no binding”; with YRRGGAWS, “binds”.
On to YRRRGSWS, for which the antigen binding call is “binds”.
With YRRRGAWS the entry was “binds”; with YRRRGYSS, “binds”.
With VTRGDVWV the entry was “no binding”; with VTGTGDVV, “no binding”; with SEGTGAGV, “no binding”.
With SKTKSDGS the entry was “no binding”.
Take YRRRGSSS: the antigen binding call is “binds”.
Regarding SKERGDLV, the antigen binding call is “no binding”.
Turning to SKRRGSLS, the antigen binding call is “binds”.
With YRRRGAAS the entry was “binds”; with YRRRGSLS, “binds”.
Turning to VETEGAGA, the antigen binding call is listed as “no binding”.
With SREAADGV the entry was “no binding”; with AETTDSWV, “no binding”; with FGATSVSF, “no binding”.
In the case of SARTDFWF, the antigen binding call is on record as “no binding”.
With ARAETDVY the entry was “no binding”; with YRRRSSSS, “binds”; with YRRRGSAS, “binds”.
With YRRRGSVS the entry was “binds”; with YRRRGALS, “binds”; with DARGGSSS, “no binding”.
For VTEENDGY, the antigen binding call was “no binding”.
With FAEGDDVY the entry was “no binding”.
With ATTKSDVA the entry was “no binding”; with YARETDGA, “no binding”.
With DAGAADGA the entry was “no binding”; with YRRRGASS, “binds”; with YRRRGSGS, “binds”.
Take DAEATDVA: the antigen binding call is listed as “no binding”.
For YRAGTSGD, the antigen binding call is listed as “binds”.
With VAEKGAGD the entry was “no binding”; with YKEKGAVD, “no binding”.
In the case of YRAKGSGD, the antigen binding call was “binds”.
With YREKGAGD the entry was “binds”; with YRAKGAGD, “binds”; with DGGEGVVY, “no binding”.
For the variant AKRGAFAD, the antigen binding call is given as “no binding”.
On to VGGKNSVD, for which the antigen binding call was “no binding”.
With VKGRADAD the entry was “no binding”; with YRRKGAGD, “binds”; with YRAGSSGD, “binds”.
With YRAGASGD the entry was “binds”.
In the case of YAAGASVD, the antigen binding call is recorded as “no binding”.
With VKEADDVA the entry was “no binding”.
For the variant YRGRTSLD, the antigen binding call is “binds”.
For the variant YREGGSVD, the antigen binding call is “binds”.
Turning to YRERSSLD, the antigen binding call is “binds”.
In the case of VTEGGSVD, the antigen binding call is “no binding”.
In the case of YREGGSLD, the antigen binding call is listed as “binds”.
With DAEGGSLD the entry was “no binding”; with VTTKSDVF, “no binding”; with AETKGDVY, “no binding”.
With SAGEGDGV, the antigen binding call is reported as “no binding”.
With AKKRGAWS the entry was “binds”.
With VKEKGAWV the entry was “no binding”.
Consider FKTEGFVS, for which the antigen binding call is listed as “no binding”.
With FAKRGAWS the entry was “no binding”; with VKEKGAWS, “no binding”.
With YARGADGS the entry was “no binding”.
With AERRGSWS the entry was “no binding”; with FKKRGAWS, “binds”; with AAKRGSWV, “no binding”.
In the case of YKTRSAWS chain 1 M48I, the antigen binding call is recorded as “no binding”.
As for VKKRGAWS, the antigen binding call is given as “binds”.
With YKRGAAWS the entry was “binds”; with DATGGDVF, “no binding”.
For the variant YERTTDLS, the antigen binding call was “no binding”.
VGGTSDGD: the antigen binding call is “no binding”.
On to VTEEGDWV, for which the antigen binding call is given as “no binding”.
ATKGAAVA: the antigen binding call is “no binding”.
In the case of YEKGGAWS, the antigen binding call was “no binding”.
With YKKRGAWS the entry was “binds”; with VTTKSAGV, “no binding”.
With DAEATSLV the entry was “no binding”; with YRRGGSAA, “binds”; with YRRGSSAA, “binds”.
Take VTGEDDVD: the antigen binding call was “no binding”.
With VKARGSAF the entry was “binds”; with VKAGGDAV, “no binding”; with VKARGAAV, “binds”.
As to VKAGDAAV, the antigen binding call was “no binding”.
For the variant VEEEGSAV, the antigen binding call is “no binding”.
With VAARGDAA the entry was “no binding”; with VKARGSAV, “binds”; with VKGRASAF, “no binding”.
With VAARGAAV the entry was “no binding”; with SGREGDSA, “no binding”; with DGGGNVSD, “no binding”.
Take DEGGTDWV: the antigen binding call is given as “no binding”.
With SAREGYSV, the antigen binding call is reported as “no binding”.
With DEARNAGA the entry was “no binding”; with FRGRGSGV, “binds”; with FRGRSSGV, “binds”.
With FRTADVGV the entry was “no binding”.
With FRAGSSGV the entry was “binds”; with FRTRSSGV, “binds”.
On to VTKGGSSA, for which the antigen binding call is “no binding”.
As to SEKKADWA, the antigen binding call is on record as “no binding”.
With VTTKSDVA the entry was “no binding”; with VRTEDDVY, “no binding”; with FKGRGSGV, “binds”.
With SEGRGSGV the entry was “no binding”; with VGGTSSSV, “no binding”.
In the case of VRGTGDWD, the antigen binding call is on record as “no binding”.
With VRGTGSAD the entry was “no binding”; with VRGTGSWD, “binds”.
With VRGEGSWD, the antigen binding call is reported as “binds”.
With YTEGDDGV the entry was “no binding”.
Consider YTGGDDWV, for which the antigen binding call is given as “no binding”.
Take DEGTDYAA: the antigen binding call is “no binding”.
With FKGRGDGS the entry was “no binding”; with FKTGDAWS, “no binding”.
FKGRGAWS: the antigen binding call is “binds”.
Regarding FKGRGAGS, the antigen binding call is listed as “binds”.
Take DATGGDGA: the antigen binding call was “no binding”.
With DKGGSSLD the entry was “no binding”.
YEGTGSAD: the antigen binding call was “no binding”.
Take YKGGSSLD: the antigen binding call was “binds”.
With YKGGSSAD the entry was “binds”; with YTGTSSAD, “no binding”; with DATGGSSA, “no binding”.
Consider YKRGDAWA, for which the antigen binding call was “binds”.
Take YKRGDAWD: the antigen binding call is given as “binds”.
With YTRGNAWA the entry was “no binding”; with YKRGSAWD, “binds”; with YRRGDFWA, “no binding”.
As for YKRAAVWD, the antigen binding call is reported as “no binding”.
Consider VKGRGAAY, for which the antigen binding call is recorded as “binds”.
With VEGRGAVY, the antigen binding call is recorded as “no binding”.
Consider YKGRGAAY, for which the antigen binding call was “binds”.
With VKGTGVAY the entry was “no binding”; with YAGETFGA, “no binding”.
With SETGGFVV the entry was “no binding”; with DGGENDVY, “no binding”; with YTKEASGY, “no binding”.
With YRRKGSGY the entry was “binds”; with ARTKGSGY, “no binding”.
In the case of YRKGGSGY, the antigen binding call is listed as “binds”.
For FRGRGSAY, the antigen binding call is “binds”.
With YRGRGSAY the entry was “binds”; with FRGRGSSY, “binds”.
With FRGRGAAY the entry was “binds”; with YEGGADVF, “no binding”.
On to DAGAADAV, for which the antigen binding call was “no binding”.
With DTGTGSWD the entry was “no binding”; with VTEGGDAA, “no binding”.
With FTGRGAAA the entry was “binds”; with FKGRGAAY, “binds”; with FTRAGAAA, “no binding”.
Regarding FTGRGAVA, the antigen binding call is reported as “no binding”.
With SEARSDSV, the antigen binding call is “no binding”.
Consider VKAGDAVY, for which the antigen binding call is reported as “no binding”.
With DRAGDDGY the entry was “no binding”; with VRAGDSGY, “binds”; with YRAGDSGY, “binds”.
